Reference: PubChem BioAssay

Each molecule was assayed on XIP peptide (Xip251-270) (assay: compounds binding XIP fragment 251-270 – biochemical, small-molecule microarray, fluorescence 635/667 nm, 0.5 µg/mL protein, primary screen (AID 1183)). Settings: fluorescence 635 nm, higher = more signal.

Q: With `CC(C)(C)N1C(=O)[C@H]2[C@H]3[C@H](O)[C@H](O)CC(=NOC[C@@H](O)COCc4ccco4)[C@H]3CC[C@H]2C1=O` as the molecule, how does the composite z-score read?
A: Its composite z-score is 0.72.

Q: How did the composite z-score turn out when `C#CCCCON=C1C[C@@H](O)[C@@H](O)[C@@H]2[C@@H]3C(=O)N(CC)C(=O)[C@@H]3CC[C@H]12` was run?
A: Its composite z-score is -0.423.

Q: With `CC(C)CON=C1C[C@@H](O)[C@@H](O)[C@@H]2[C@@H]3C(=O)N(Cc4ccccc4)C(=O)[C@@H]3CC[C@H]12` as the molecule, how does the composite z-score read?
A: The composite z-score was 0.106.

Q: With `CCOC(=O)CCN1C(=O)[C@H]2[C@H]3[C@H](O)[C@H](O)CC(=NOCC(C)C)[C@@H]3CC[C@H]2C1=O` as the molecule, how does the composite z-score read?
A: The composite z-score was 0.203.

Q: With `O=C1C=C[C@@H](O)[C@@H]2[C@@H]3C(=O)N(Cc4ccc5c(c4)OCO5)C(=O)[C@@H]3CC[C@@H]12` as the molecule, how does the composite z-score read?
A: Its composite z-score is 0.228.

Q: `CC[C@@H](c1ccccc1)n1c(=O)n2n(c1=O)[C@H]1[C@H](O)[C@@H]3O[C@@H]3C(=NOCc3ccccc3)[C@H]1CC2` was tested. Which composite z-score did it give?
A: Its composite z-score is 0.539.

Q: With `COC(=O)[C@H](C)NC(=O)CCC1CC(OC(=O)NCc2ccc3c(c2)OCO3)CC2(CCCC(COC(=O)NCc3ccccc3)O2)O1` (stereo partly specified) as the molecule, how does the composite z-score read?
A: The composite z-score was 0.554.

Q: For `COC(=O)[C@H](CCSC)NC(=O)CC=C[C@@H](C)CO`, which composite z-score is on record?
A: The composite z-score was 0.334.

Q: `COc1ccc(COC(=O)NN=C2C[C@@H](O)[C@@H](O)[C@@H]3[C@@H]4C(=O)N(C5CCCCC5)C(=O)[C@@H]4CC[C@@H]23)cc1` was tested. Which composite z-score did it give?
A: Its composite z-score is 0.0499.

Q: `CON=C(C)CCC(=O)OC[C@H]1O[C@H](C#Cc2ccccc2)C=C[C@@H]1Oc1ccc(C)cc1` was tested. Which composite z-score did it give?
A: Its composite z-score is 0.627.

Q: For `CC(=O)OC[C@H]1O[C@@H](ON=C2[C@H]3CCn4c(=O)n(-c5ccccc5)c(=O)n4[C@H]3[C@H](O)[C@@H]3O[C@H]23)[C@H](OC(C)=O)[C@@H](OC(C)=O)[C@@H]1OC(C)=O`, which composite z-score is on record?
A: Its composite z-score is 0.292.

Q: How did the composite z-score turn out when `C[C@H]1CC[C@H]2C(=O)OC(COc3ccc(C(C)(C)C)cc3)CN2[C@@H]1c1ccc(Br)cc1` (stereo partly specified) was run?
A: The composite z-score was 0.3.

Q: Which composite z-score does the source give for `CO[C@H]1C[C@@H]2C[C@H](O)CC(CC(=O)O[C@@H](C=CCC(C)C)C[C@@H]3CC[C@H](C)[C@@H](C1)O3)O2` here?
A: The composite z-score was 0.142.

Q: For `O=C1CCCC=C1C(O)c1ccc([N+](=O)[O-])cc1` (stereo unspecified), which composite z-score is on record?
A: Its composite z-score is 0.852.

Q: `COc1ccc(COC(=O)NN=C2C[C@@H](O)[C@@H](O)[C@@H]3[C@@H]4C(=O)N(Cc5ccc6c(c5)OCO6)C(=O)[C@@H]4CC[C@H]23)cc1` was tested. Which composite z-score did it give?
A: The composite z-score was 0.174.

Q: `CON=C(C)CCN1CCc2nc(-c3ccccc3)c(-c3ccccc3)cc2C1` was tested. Which composite z-score did it give?
A: The composite z-score was 0.41.

Q: `CCN1C(=O)[C@H]2[C@H]3[C@H](O)[C@H](O)CC(=NO[C@H](C)c4cn([C@@H]5COC[C@H]5O)nn4)[C@@H]3CC[C@H]2C1=O` was tested. Which composite z-score did it give?
A: Its composite z-score is -0.629.

Q: For `CO[C@H]1COC(=O)[C@H](C)COC(=O)[C@H](C)NC(=O)CC=C[C@H]1C`, which composite z-score is on record?
A: Its composite z-score is 0.506.

Q: `CO[C@H]1COC(=O)CCC[C@H](C)[C@@H](OC)COC(=O)CC=C[C@@H]1C` was tested. Which composite z-score did it give?
A: Its composite z-score is 0.003.

Q: How did the composite z-score turn out when `CC(C)C(=O)N[C@H]1CCCN1C(=O)C=Cc1ccccc1` was run?
A: Its composite z-score is -0.168.

Q: Which composite z-score does the source give for `CCOC(=O)CCN1C(=O)[C@H]2[C@H]3[C@H](O)[C@H](O)CC(=NNC(=O)OCC)[C@H]3CC[C@H]2C1=O` here?
A: Its composite z-score is -0.397.

Q: `CC(CCN1CCCc2nc(C)c(C)cc21)=NO[C@H](C)c1cn([C@H](CO)Cc2ccccc2)nn1` was tested. Which composite z-score did it give?
A: The composite z-score was 0.532.

Q: `COC(=O)[C@@H]1CC[C@H](C)[C@@H](c2ccc(Br)cc2)N1C[C@H](O)CN=[N+]=[N-]` was tested. Which composite z-score did it give?
A: Its composite z-score is -0.135.

Q: For `CCOC(=O)CCN1C(=O)[C@H]2[C@H]3[C@H](O)[C@H](O)CC(=NOCC=C(C)CCC=C(C)C)[C@@H]3CC[C@H]2C1=O`, which composite z-score is on record?
A: The composite z-score was 0.613.

Q: How did the composite z-score turn out when `CCN1C(=O)[C@H]2[C@H]3[C@H](O)[C@H](O)CC(=NNC(=O)OCc4ccccc4)[C@@H]3CC[C@H]2C1=O` was run?
A: Its composite z-score is -0.0369.

Q: How did the composite z-score turn out when `COC(=O)[C@@H]1CC[C@H](C)[C@@H](c2ccc(Br)cc2)N1C[C@@H](O)CN=[N+]=[N-]` was run?
A: The composite z-score was -0.03.

Q: Which composite z-score does the source give for `CC(C)CON=C1C[C@@H](O)[C@@H](O)[C@@H]2[C@@H]3C(=O)N([C@@H](C)c4ccccc4)C(=O)[C@@H]3CC[C@@H]12` here?
A: Its composite z-score is -0.344.

Q: `CC(C)CON=C1C[C@@H](O)[C@@H](O)[C@@H]2[C@@H]3C(=O)N(Cc4ccc5c(c4)OCO5)C(=O)[C@@H]3CC[C@@H]12` was tested. Which composite z-score did it give?
A: Its composite z-score is -0.266.

Q: How did the composite z-score turn out when `CCOC(=O)[C@H](CC(C)C)NC(=O)CCC1CC(OC(=O)NCCc2ccc(F)cc2)CC2(CCCC(COC(=O)NCCOC)O2)O1` (stereo partly specified) was run?
A: The composite z-score was 0.39.

Q: With `CO[C@@H]1COC(=O)[C@@H]2CCCN2C(=O)[C@@H](C)COC(=O)CCC[C@H]1C` as the molecule, how does the composite z-score read?
A: Its composite z-score is 0.143.

Q: How did the composite z-score turn out when `CC(=O)OC[C@H]1O[C@H](CC=NOC[C@@H](O)[C@H]2O[C@@H]3OC(C)(C)O[C@@H]3[C@H]2O)C=C[C@@H]1OC(C)=O` was run?
A: Its composite z-score is 0.732.
